Screen size: about 5,500 compounds; about 2,000 (36%) were called active. Not shown: some 18% with an inconclusive outcome. No stated cut-off is given here; in the data, active means normalized growth mostly below about 0.91 (no sharp cut-off); inconclusive means no clear call, values can overlap the other calls; inactive means mostly above about 0.92. The list shows a part of the results.
Assay: chemical genetic growth profiling, strain panel (AID 1159580);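 further: tested at 20 µM; growth read once vehicle control cultures reached saturation at 30 °C; 1 = growth at the plate median or of vehicle wells; lower values mean less growth of the strain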
Conditions: growth OD

Measured: normalized growth

CCCN(CCC)S(=O)(=O)c1ccc(C(=O)O)cc1
inactive: S. cerevisiae deletion strains, locus YJR075W, strain HOC1, hits give low values 1 | S. cerevisiae deletion strains, locus YKL009W, strain mrt4, hits give low values 0.998 | S. cerevisiae deletion strains, locus YKL068W, hits give low values 0.998 | S. cerevisiae deletion strains, locus YKL085W, strain MDH1 (second series), hits give low values 1 | S. cerevisiae deletion strains, locus YKL085W, strain MDH1, hits give low values 1 | S. cerevisiae deletion strains, locus YKL160W, strain elf1, hits give low values 0.971 | S. cerevisiae deletion strains, locus YKL190W, strain CNB1, hits give low values 0.983 | S. cerevisiae deletion strains, locus YKR001C, strain vps1, hits give low values 1.02 | S. cerevisiae deletion strains, locus YKR026C, strain gcn3, hits give low values 0.988 | S. cerevisiae deletion strains, locus YKR091W, strain srl3, hits give low values 0.993 | S. cerevisiae deletion strains, locus YLL001W, strain dnm1, hits give low values 0.952 | S. cerevisiae deletion strains, locus YLL026W, hits give low values 0.984 | S. cerevisiae deletion strains, locus YLL041C, strain sdh2, hits give low values 0.992 | S. cerevisiae deletion strains, locus YLR027C, strain aat2, hits give low values 0.973 | S. cerevisiae deletion strains, locus YLR039C, strain RIC1, hits give low values 1.02 | S. cerevisiae deletion strains, locus YLR058C, strain SHM2, hits give low values 1 | S. cerevisiae deletion strains, locus YLR102C, strain apc9, hits give low values 1 | S. cerevisiae deletion strains, locus YLR113W, strain HOG1, hits give low values 0.976 | S. cerevisiae deletion strains, locus YLR221C, strain rsa3, hits give low values 0.995 | S. cerevisiae deletion strains, locus YLR258W, strain gsy2, hits give low values 0.992 | S. cerevisiae deletion strains, locus YLR262C, strain YPT6 (second series), hits give low values 0.971 | S. cerevisiae deletion strains, locus YLR262C, strain YPT6, hits give low values 1.01 | S. cerevisiae deletion strains, locus YLR268W, strain sec22, hits give low values 1.03 | S. cerevisiae deletion strains, locus YLR320W, strain mms22, hits give low values 0.99 | S. cerevisiae deletion strains, locus YLR330W, strain CHS5, hits give low values 0.994 | S. cerevisiae deletion strains, locus YLR342W, strain FKS1 (second series), hits give low values 0.984 | S. cerevisiae deletion strains, locus YLR342W, strain FKS1, hits give low values 0.961 | S. cerevisiae deletion strains, locus YLR357W, strain rsc2, hits give low values 0.951 | S. cerevisiae deletion strains, locus YLR370C, strain arc18, hits give low values 0.974 | S. cerevisiae deletion strains, locus YLR371W, strain rom2, hits give low values 1.01 | S. cerevisiae deletion strains, locus YLR384C, strain iki3, hits give low values 0.983 | S. cerevisiae deletion strains, locus YLR418C, strain cdc73, hits give low values 1.03 | S. cerevisiae deletion strains, locus YML016C, strain PPZ1, hits give low values 1 | S. cerevisiae deletion strains, locus YML032C, strain rad52, hits give low values 1.02 | S. cerevisiae deletion strains, locus YML120C, strain ndi1, hits give low values 0.993 | S. cerevisiae deletion strains, locus YML124C, strain tub3, hits give low values 1.01 | S. cerevisiae deletion strains, locus YMR058W, strain fet3, hits give low values 0.991 | S. cerevisiae deletion strains, locus YMR078C, strain ctf18, hits give low values 1.03 | S. cerevisiae deletion strains, locus YMR125W, strain sto1, hits give low values 0.983 | S. cerevisiae deletion strains, locus YMR129W, hits give low values 0.991 | S. cerevisiae deletion strains, locus YMR205C, strain PFK2, hits give low values 0.984 | S. cerevisiae deletion strains, locus YMR223W, strain ubp8, hits give low values 0.992 | S. cerevisiae deletion strains, locus YMR231W, strain pep5, hits give low values 0.986 | S. cerevisiae deletion strains, locus YMR263W, strain SAP30, hits give low values 1 | S. cerevisiae deletion strains, locus YMR307W, strain GAS1, hits give low values 1 | S. cerevisiae deletion strains, locus YNL067W, strain RPL9B, hits give low values 1.01 | S. cerevisiae deletion strains, locus YNL071W, strain lat1, hits give low values 0.999 | S. cerevisiae deletion strains, locus YNL128W, strain TEP1, hits give low values 1.01 | S. cerevisiae deletion strains, locus YNL153C, strain GIM3, hits give low values 1.01 | S. cerevisiae deletion strains, locus YNL183C, strain NPR1, hits give low values 0.97 | S. cerevisiae deletion strains, locus YNL209W, strain ssb2, hits give low values 1.01 | S. cerevisiae deletion strains, locus YNL233W, strain BNI4, hits give low values 0.999 | S. cerevisiae deletion strains, locus YNL248C, strain rpa49, hits give low values 0.989 | S. cerevisiae deletion strains, locus YNL250W, strain rad50, hits give low values 1.01 | S. cerevisiae deletion strains, locus YNL271C, strain bni1, hits give low values 1.01 | S. cerevisiae deletion strains, locus YNL298W, strain CLA4, hits give low values 1.01 | S. cerevisiae deletion strains, locus YNL307C, strain MCK1, hits give low values 1.01 | S. cerevisiae deletion strains, locus YNL322C, strain KRE1 (second series), hits give low values 0.99 | S. cerevisiae deletion strains, locus YNL322C, strain KRE1, hits give low values 0.997 | S. cerevisiae deletion strains, locus YNR049C, strain mso1, hits give low values 0.984 | S. cerevisiae deletion strains, locus YNR052C, strain pop2, hits give low values 1.02 | S. cerevisiae deletion strains, locus YOL006C, strain TOP1, hits give low values 1.05 | S. cerevisiae deletion strains, locus YOL012C, strain htz1 0.687 | S. cerevisiae deletion strains, locus YOL147C, strain pex11, hits give low values 1 | S. cerevisiae deletion strains, locus YOR001W, strain rrp6, hits give low values 0.98 | S. cerevisiae deletion strains, locus YOR061W, strain CKA2, hits give low values 1 | S. cerevisiae deletion strains, locus YOR069W, strain VPS5, hits give low values 0.995 | S. cerevisiae deletion strains, locus YOR070C, strain gyp1, hits give low values 1 | S. cerevisiae deletion strains, locus YOR080W, strain dia2, hits give low values 0.982 | S. cerevisiae deletion strains, locus YOR083W, strain WHI5, hits give low values 0.953 | S. cerevisiae deletion strains, locus YOR106W, strain vam3, hits give low values 0.971 | S. cerevisiae deletion strains, locus YOR136W, strain idh2, hits give low values 1.02 | S. cerevisiae deletion strains, locus YOR144C, strain elg1, hits give low values 1.01 | S. cerevisiae deletion strains, locus YOR184W, strain ser1, hits give low values 1.04 | S. cerevisiae deletion strains, locus YOR231W, strain MKK1, hits give low values 0.976 | S. cerevisiae deletion strains, locus YOR265W, strain rbl2, hits give low values 0.992 | S. cerevisiae deletion strains, locus YOR270C, strain vph1, hits give low values 1 | S. cerevisiae deletion strains, locus YOR290C, strain snf2, hits give low values 1.01 | S. cerevisiae deletion strains, locus YOR316C, strain cot1, hits give low values 1.01 | S. cerevisiae deletion strains, locus YPL051W, strain arl3, hits give low values 0.984 | S. cerevisiae deletion strains, locus YPL055C, strain LGE1, hits give low values 0.976 | S. cerevisiae deletion strains, locus YPL078C, strain atp4, hits give low values 0.953 | S. cerevisiae deletion strains, locus YPL106C, strain sse1, hits give low values 1.01 | S. cerevisiae deletion strains, locus YPL240C, strain hsp82, hits give low values 0.977 | S. cerevisiae deletion strains, locus YPL241C, strain CIN2, hits give low values 0.991 | S. cerevisiae deletion strains, locus YPL256C, strain CLN2, hits give low values 1.04 | S. cerevisiae deletion strains, locus YPR119W, strain clb2, hits give low values 1.01 | S. cerevisiae deletion strains, locus YPR141C, strain kar3, hits give low values 1 | S. cerevisiae deletion strains, locus YPR163C, strain tif3, hits give low values 1.01 | S. cerevisiae deletion strains, locus YPR167C, strain met16, hits give low values 1.01 | S. cerevisiae deletion strains, strain wtn01, hits give low values 1.01 | S. cerevisiae strains, strain wild type, hits give low values 0.99

Source: PubChem BioAssay AID1159580 (chemical genetic matrix, 2015)
